An excerpt weighted towards active compounds, which were near 11% of everything screened.
BAZ2B inh: qHTS Assay for Inhibitors of BAZ2B; AID 504333, 2011; AlphaScreen BAZ2B-H3K14Ac peptide displacement; Bromodomain adjacent to zinc finger domain protein 2B (Homo sapiens), Q9UIF8; Potency, µM (series often up to 114 µM), for the others: at the highest dose activity change, negative = inhibition, actives largely listed as inhibitors; 4.4% of 360,000 active; also: potency is read from the fitted curve at half-maximal effect; % is scaled to controls: 0 for no effect and ±100 for the full control effect; nearly all actives have a fitted effect of over 60% in size
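AlphaScreen luminescence quantifies BAZ2B engagement of H3K14Ac peptide; the protein and biotinylated peptide are both at 50 nM final, buffer PBS pH 7.4 with 0.01% Tween-20, all steps at room temperature.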
JMJD2A Tudor inh: qHTS Assay for Inhibitors of JMJD2A-Tudor Domain; Lysine-specific demethylase 4A (Homo sapiens), O75164; AlphaScreen JMJD2A-Tudor / H3K4me3 peptide binding; Potency, µM (series often up to 114 µM), inactives show at the highest dose activity change, negative = inhibition, hits mostly inhibitors; 4.4% of 390,000 active; AID 504339, 2011; also: potency is read from the fitted curve at half-maximal effect; % is scaled to controls: 0 for no effect and ±100 for the full control effect; nearly all actives have a fitted effect of over 50% in size
G9a inh: qHTS Assay for Inhibitors of Histone Lysine Methyltransferase G9a; Histone-lysine N-methyltransferase EHMT2 (Homo sapiens), Q96KQ7; G9a H3K9 monomethylation, AlphaScreen, 2 h; Potency, µM (top dose mostly 102 µM), inactives show top-dose activity, negative = inhibition, usual class: inhibitors; 8.8% of 350,000 active; AID 504332, 2011; also: potency is read from the fitted curve at half-maximal effect; % is scaled to controls: 0 for no effect and ±100 for the full control effect; nearly all actives have a fitted effect of over 75% in size
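AlphaScreen read-out: biotin-H3K9 peptide (500 nM) methylation by 20 nM enzyme with 20 uM SAM, 2 h at room temperature after 15 min compound preincubation; anti-monomethyl H3K9 antibody plus donor/acceptor beads, 10 min dark.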
PI5P4Ka inh: qHTS for Inhibitors of phosphatidylinositol 5-phosphate 4-kinase (PI5P4K); Phosphatidylinositol 5-phosphate 4-kinase type-2 alpha (Homo sapiens), P48426; PI5P4Kalpha enzyme, ADP-Glo luminescence, 60 min; active compounds read low; max response, %; 1.2% of 330,000 active; AID 652105, 2013; active = max response of -50% or lower; inconclusive = between -30% and -50%; inactive = -30% or higher; also: value at the top dose of about 77 µM; % is scaled to controls: 0 for no effect and ±100 for the full control effect
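ADP-Glo luminescence end-point read after a 60 min room-temperature kinase reaction of PI5P4Kalpha plus substrate, initiated with ATP at 5 microM final. Buffer: 0.038 M HEPES pH 7.4, EGTA, 0.1% CHAPS, 5% DMSO.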
L3MBTL1 inh: qHTS Assay for the Inhibitors of L3MBTL1; Lethal(3)malignant brain tumor-like protein 1 (Homo sapiens), Q9Y468; AlphaScreen L3MBTL1–H3K9me1 peptide binding; Potency, µM (top dose mostly 57.1 µM), inactives show at the highest dose activity, negative = inhibition, actives largely listed as inhibitors; 0.66% of 230,000 active; also: potency is read from the fitted curve at half-maximal effect; % is scaled to controls: 0 for no effect and ±100 for the full control effect; nearly all actives have a fitted effect of over 60% in size
Target sequence (Q9Y468 whole entry, looked up): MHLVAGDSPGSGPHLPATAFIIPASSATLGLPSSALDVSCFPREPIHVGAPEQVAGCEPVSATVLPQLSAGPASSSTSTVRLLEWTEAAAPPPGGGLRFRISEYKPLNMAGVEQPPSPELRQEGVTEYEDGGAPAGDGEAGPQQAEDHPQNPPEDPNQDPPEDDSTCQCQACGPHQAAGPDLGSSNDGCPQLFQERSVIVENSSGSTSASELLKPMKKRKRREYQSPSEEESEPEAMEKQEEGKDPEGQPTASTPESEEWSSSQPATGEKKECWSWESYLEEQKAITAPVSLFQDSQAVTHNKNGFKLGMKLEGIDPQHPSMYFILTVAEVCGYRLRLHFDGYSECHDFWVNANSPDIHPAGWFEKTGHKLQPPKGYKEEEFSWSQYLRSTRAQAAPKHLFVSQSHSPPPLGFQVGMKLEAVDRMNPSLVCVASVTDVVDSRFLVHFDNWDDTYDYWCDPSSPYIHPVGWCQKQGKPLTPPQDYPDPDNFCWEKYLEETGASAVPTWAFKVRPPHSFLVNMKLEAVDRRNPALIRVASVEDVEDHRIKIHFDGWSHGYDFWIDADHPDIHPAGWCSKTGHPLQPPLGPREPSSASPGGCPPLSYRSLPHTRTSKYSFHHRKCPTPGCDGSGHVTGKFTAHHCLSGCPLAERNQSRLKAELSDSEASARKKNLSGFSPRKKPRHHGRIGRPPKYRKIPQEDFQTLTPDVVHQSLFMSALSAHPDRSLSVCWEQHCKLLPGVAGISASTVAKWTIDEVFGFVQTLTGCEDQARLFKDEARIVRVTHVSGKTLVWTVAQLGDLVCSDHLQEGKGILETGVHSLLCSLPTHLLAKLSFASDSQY
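Read-out is AlphaScreen signal from streptavidin donor and nickel chelate acceptor beads (10 ug/mL final each) bridging L3MBTL1 (50 nM) and biotinylated K9-monomethylated H3(1-15) peptide (75 nM), after 30 min compound exposure at room temperature.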
HP1b binding inh: HTS for Inhibitors of HP1-beta Chromodomain Interactions with Methylated Histone Tails; AlphaScreen HP1-beta / biotin-H3K9me3 peptide binding; Potency, µM (highest dose often 114 µM), inactives show at the top dose activity change, negative = inhibition, most hits filed as inhibitors; Chromobox protein homolog 1 (Homo sapiens), P83916; 0.56% of 390,000 active; also: potency is read from the fitted curve at half-maximal effect; nearly all actives have a fitted effect of over 70% in size
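HP1-beta protein (50 nM final) preincubated 30 min at room temperature with biotinylated H3(1-18)K9me3 peptide (50 nM) in PBS pH 7.4, 0.01% Tween-20, then compound added for 30 min. AlphaScreen streptavidin donor/nickel chelate acceptor beads (10 ug/mL final), 30 min dark, luminescence read.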
* marks the source's active call; other numbers are inactive results; ? = inconclusive; . = no result given; ! = not active in a repeat; [ ] = another dose, or the depositor's remark. Unless noted, calls follow the shape of the dose curve; as a rule, active = well fitted inhibition curve with a large enough effect; inconclusive = small, poorly fitted or top-dose-only effect; inactive = no such curve, though single readings can be large or run the other way.

SMILES	BAZ2B inh	JMJD2A Tudor inh	G9a inh	PI5P4Ka inh	L3MBTL1 inh	HP1b binding inh
COc1ccc(NC(=O)CC2Nc3cccc4cccc(c34)NC2=O)cc1 (centres undefined)	?	?	25µM*!	-23	-6%	14%
Cc1nc2ccc(C(=O)O)cc2nc1C	-4%	-6%	7%[59 µM]	-8	-21%	29%
Cc1n[nH]c(=S)n1-c1ccc(Cl)cc1	-2%	2.5µM*	?	1	-2%	36%
Cc1ccc(CNC(=O)Cc2ccc(NC(=O)N3CCSc4ncccc43)cc2)cc1	-3%	-6%	-3%[59 µM]	.	.	42%
O=C(Nc1ccccc1)c1ccc2ccccc2n1	-16%	-8%	-1%	-5	.	26%
O=C(c1cnccn1)N1CCC[C@@]2(CCN(C(c3ccccc3)c3ccccc3)C2)C1	.	.	-2%[12.7 µM]	.	.	.
COc1cccc(NC(=O)Cc2ccc(NC(=O)N3CCCCc4ccccc43)cc2)c1	-1%	11µM*	0%[59 µM]	.	.	3%
Cc1ccc(NC(=S)N/N=C/c2c(C)[nH]c3ccccc23)cc1	45µM*	45µM*	50µM*	4	-5%	?
CN(C)c1ccc(NC(=O)CCCCCn2nnc3ccccc3c2=O)cc1	-20%	-25%	50µM*	1	.	16%
CCCCC(CC)CCC(CC(C)C)OS(=O)(=O)O (centres undefined)	.	.	-3%[12.7 µM]	.	.	.
COCCN1C(=O)/C(=C/c2ccc(N3CCCC3)cc2C)SC1=S	8.9µM*	?	-9%[0.501 µM]	3	-25%	-16%
COc1cc(C(=O)NCC(=O)OCC(=O)Nc2nnc(-c3ccccc3)o2)cc(OC)c1OC	?	22µM*	-4%[59 µM]	-5	5%	12%
CC(c1ccccc1)N1CCc2[nH]c(=S)[nH]c(=O)c2C1 (centres undefined)	1%	-3%	40µM*	-1	.	53%
COc1cccc(NC(=O)CSc2nc(=O)n(Cc3ccccn3)c3c2CCC3)c1	-6%	-4%	4%[59 µM]	.	.	10%
CCN(C(=O)CN1C(=O)NC2(CCc3ccccc32)C1=O)C1CCCCC1 (centres undefined)	-1%	1%	45µM*	0	-2%	34%
COc1ccc(C2CC(=O)n3nc(C45CC6CC(CC(C6)C4)C5)nc3S2)cc1OC (centres undefined)	-10%	-7%	11µM*	11	6%	4%
COc1cccc(Nc2ncc3nc(CCc4ccccc4)c(=O)n(C)c3n2)c1	.	.	6%[0.501 µM]	.	.	.
COc1ccc(CCNC(=O)CCc2c(C)c3ccc(O)c(C)c3oc2=O)cc1	-1%	-8%	25%[59 µM]	.	.	79%
COc1ccc(OC)c2c(=O)cc(C(=O)O)[nH]c12	?	79µM*	25µM*	-12	.	-2%
Cc1ccc(-n2c(C)cc(C3=NNC(=NC4CC4)SC3)c2C)cc1C	50µM*	50µM*	45µM*	3	-7%	?
O=C(CSc1ncc(-c2ccc(F)cc2)n1Cc1ccco1)Nc1ccc2c(c1)OCO2	11µM*	45µM*	?	7	.	-56%
C/C(=N\NC(=S)NC1CCCCC1)c1cccs1	50µM*	?	?	3	-24%[11.4 µM]	?
O=C(N/N=C/c1cc(Br)cc(Cl)c1O)c1ccc2c(c1)OCO2	.	?	.	-28	.	36%
COCCCN1C(=O)C(=O)/C(=C(/O)c2ccc(C)cc2)C1/C=C/c1ccccc1 (centres undefined)	-19%	-9%	45µM*	0	8%	-2%
O=C(/C=C/c1ccc2c(c1)OCCCO2)c1ccc2ccccc2c1O	10µM*	28µM*	11µM*	41	?	25µM*
SMILES	BAZ2B inh	JMJD2A Tudor inh	G9a inh	PI5P4Ka inh	L3MBTL1 inh	HP1b binding inh
CCOC(=O)C(CC)Sc1nnc2[nH]c(=O)cc(C)n12 (centres undefined)	-1%	-15%	-1%[59 µM]	.	.	-1%
O=C(COC(=O)c1c2c(nc3ccccc13)/C(=C\c1ccco1)CC2)NC1CCCC1	.	?	.	-55*	.	?
COC(=O)CC1C(C)(C)C(O)C2CC3=C4C=C(OC)OC(c5ccoc5)[C@]4(C)CCC3[C@@]1(C)C2=O (some centres undefined)	.	.	-21%[2.33 µM]	.	.	.
CCC(=O)N1CCc2cc(S(=O)(=O)NC(Cc3ccccc3)C(=O)Nc3cccc(OC)c3)ccc21 (centres undefined)	.	2%	1%[59 µM]	.	.	24%
CN(C(=O)CSc1cn(CC(=O)N2CCCCC2)c2ccccc12)c1ccccc1	-16%	-1%	-5%[59 µM]	.	.	26%
COC(=O)c1ccc(NC(=O)CN2CCOCC2)cc1	21%	-15%	8%[59 µM]	.	3%	11%
COc1cccc(CSc2nc3cc(OC)c(OC)cc3c3nc(CCn4nc(C)cc4C)nn23)c1	.	-16%	-10%[59 µM]	.	.	49%
S=C(NC1CCCCCC1)NC1CCCC1	-6%	-11%	-2%	0	7%	0%
COc1ccc(Cl)cc1NC(=O)c1sc(-n2nc(C)c(Cc3ccccc3)c2C)nc1C	-13%	-14%	5%[59 µM]	.	.	17%
O=C(c1ccccc1Cl)N1CCC(N2CCC(C(=O)N3CCCC3)CC2)CC1	-6%[57.1 µM]	-23%	6%	4	.	15%
O=C(N/N=C/c1ccccn1)c1ccccc1	-4%	?	?	1	19%	14%
COc1ccc2[nH]c(C)c(CCN(Cc3cccs3)C(=S)Nc3ccc(F)cc3)c2c1	?	?	?	-9	-12%	?

From PubChem BioAssay
